In PubChem BioAssay (NCI):
About 83,000 compounds went through this panel and 20% of them were active in at least one assay; those are over-represented in the sample as a whole.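 Treatment: one concentration, 48 hours, 96-well format. Scoring: percent growth, with anything below 10 considered active.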 Unmarked numbers belong to inactive results. The source made the active and inactive calls.

Columns and labels:
Test in all cases: NCI-60 one-dose screen, 48 h (100 = growth as untreated, 0 = no growth, -100 = all killed)
[1] = test system: HCT-15 colon; settings: 10 µM unless noted
[2] = test system: HT29 colon; settings: 10 µM unless noted
[3] = test system: SNB-75 CNS; settings: 10 µM unless noted
[4] = test system: SNB-19 CNS; settings: 10 µM unless noted
[5] = test system: U251 CNS; settings: 10 µM unless noted
[6] = test system: PC-3 prostate; settings: 10 µM unless noted
[7] = test system: UACC-62 melanoma; settings: 10 µM unless noted
[8] = test system: SK-MEL-28 melanoma; settings: 10 µM unless noted
[9] = test system: SK-MEL-2 melanoma; settings: 10 µM unless noted
[10] = test system: EKVX NSCLC; settings: 10 µM unless noted
[11] = test system: SN12C renal; settings: 10 µM unless noted
[12] = test system: UO-31 renal; settings: 10 µM unless noted
[13] = test system: TK-10 renal; settings: 10 µM unless noted
[14] = test system: ACHN renal; settings: 10 µM unless noted
[15] = test system: CAKI-1 renal; settings: 10 µM unless noted
[16] = test system: A498 renal; settings: 10 µM unless noted
[17] = test system: CCRF-CEM leukemia; settings: 10 µM unless noted
[18] = test system: MOLT-4 leukemia; settings: 10 µM unless noted
[19] = test system: LOX IMVI melanoma; settings: 10 µM

SMILES | growth [1] | growth [2] | growth [3] | growth [4] [%] | growth [5] | growth [6] [%] | growth [7] | growth [8] [%] | growth [9] | growth [10] | growth [11] | growth [12] [%] | growth [13] [%] | growth [14] [%] | growth [15] [%] | growth [16] [%] | growth [17] | growth [18] | growth [19] [%]
CCOc1ccc(C(=O)O)cc1 | 95.7% | 103% | 89.2% | 112 | 103% | 91.2 | 104% | 105 | 109% | 99.6% | 113% | 102 | 99.6 | 109 | 97.9 | 84.7 | 105% | 116% | –
COc1ccc(Br)c2c1C(=O)CC2 | 110% | 106% | 99.6% | 108 | 107% | 96.6 | 90.4% | 135 | 96% | 106% | 91.8% | – | 147 | 114 | 110 | 169 | 93.1% | 142% | 104
C=C(c1ccc(N(C)C)cc1)c1ccc(N(C)C)cc1 | 6.8% (active) | -31.6% (active) | -14.5% (active) | 20.6 | 3.57% (active) | 25.7 | -8.67% (active) | 31.5 | -8.02% (active) | 6.55% (active) | 1.84% (active) | 28.8 | 58.2 | 36.1 | 22.2 | – | -14.1% (active) | 5.78% (active) | –
CCCC(=O)c1cccs1 | 100% | 98% | 88.5% | 101 | 110% | 89.2 | 95.1% | 107 | 115% | – | 95.6% | – | 101 | 103 | 99.7 | 61 | 102% | 100% | 95.9
